In ChEMBL document CHEMBL1961873, “Compounds: GSK PKIS; Assays: Nanosyn kinase panel” (2012):

Molecular target: MAP kinase-interacting serine/threonine-protein kinase 2 (Homo sapiens) (UniProt Q9HBH9)
Conditions: at 1 µM

Sequence of MAP kinase-interacting serine/threonine-protein kinase 2 (Homo sapiens) (Q9HBH9 whole entry, looked up): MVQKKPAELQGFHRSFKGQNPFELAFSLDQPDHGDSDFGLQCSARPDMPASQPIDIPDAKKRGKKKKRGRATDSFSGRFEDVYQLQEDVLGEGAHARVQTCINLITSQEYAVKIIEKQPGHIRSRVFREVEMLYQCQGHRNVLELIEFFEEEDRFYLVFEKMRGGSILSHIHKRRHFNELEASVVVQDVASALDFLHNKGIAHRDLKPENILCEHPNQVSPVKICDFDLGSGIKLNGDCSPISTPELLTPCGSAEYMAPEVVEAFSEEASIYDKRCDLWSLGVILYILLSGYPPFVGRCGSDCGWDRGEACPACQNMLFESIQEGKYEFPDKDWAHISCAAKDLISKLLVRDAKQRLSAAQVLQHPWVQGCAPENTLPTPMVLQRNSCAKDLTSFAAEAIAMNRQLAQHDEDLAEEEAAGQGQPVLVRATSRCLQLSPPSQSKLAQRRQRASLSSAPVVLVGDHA

Row | Compound | inhibition [%]
1 | CC1=C(C(=O)Nc2cc(Cl)c3[nH]ncc3c2)C(c2ccc(C(F)(F)F)cc2)CC(=O)N1 (stereo not given) | 5.02
2 | CS(=O)(=O)CCNCc1coc(-c2ccc3ncnc(Nc4ccc(OCc5ccccc5)cc4)c3c2)c1 | 14.1
3 | CCn1c(-c2nonc2N)nc2cnc(Oc3cccc(NC(=O)c4ccc(N(C)C)cc4)c3)cc21 | 27.8
4 | CNC(=O)c1cc(-c2ccc(F)cc2)cc(-c2ccc(S(=O)(=O)N3CCCC3)cc2)c1N | -0.59
5 | O=S(=O)(CCNCc1ccc(-c2ccc3ncnc(Nc4ccc(OCc5cccc(F)c5)c(Cl)c4)c3c2)o1)c1ccccc1 | 4.95
6 | N#Cc1c(NC(=O)c2ccc(F)cc2)sc2c1CCCC2 | 1.1
7 | CNC(=O)c1cccc(C#Cc2cncnc2Nc2ccc(OCc3cccc(F)c3)c(Cl)c2)c1 | 13.1
8 | CCn1c(-c2nonc2N)nc2c(C#CC(C)(C)O)nc(OC[C@H](N)c3ccccc3)cc21 | 2.92
9 | Nc1ncc(-c2cccc(S(N)(=O)=O)c2)c2scc(-c3ccc(F)c(Cl)c3)c12 | 6.22
10 | c1ccc(COc2ccc(Nc3ncnc4ccc(-c5ccco5)cc34)cc2)cc1 | 8.27
11 | N#Cc1c(NC(=O)CN2CCOCC2)sc2c1CCCC2 | 6.58
12 | NS(=O)(=O)c1ccc(N/N=C2\C(=O)Nc3ccc4ncccc4c32)cc1 | 20.4
13 | O=C(O[C@H]1CN[C@H](C#Cc2cc3ncnc(Nc4ccc(Cc5ccccc5)cc4)c3s2)C1)N1CCOCC1 | 48.1
14 | CC(=O)Nc1cccc(C#Cc2cncnc2Nc2ccc(OCc3cccc(F)c3)c(Cl)c2)c1 | 6.2
15 | Cc1cccc(Nc2ncc(-c3ccccc3)o2)c1 | 8.3
